# From PubChem BioAssay
# C diff HTS = C. difficile growth inhibition; actives 0.25% (n = 86,000); growth activity, negative = inhibition, % at 16 µg/mL (by protocol); Clostridium difficile clinical isolate growth, OD600, 24 h; active compounds read low;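 active = mean growth activity at or below -80% and every replicate also at or below -80%; inconclusive = mean at or below -80% but some replicate above -80%; inactive = mean growth activity above -80%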;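 also: 0% = DMSO wells and -100% = levofloxacin 16 µg/mL wells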
# T cruzi growth-1 = blocks T. cruzi growth in NIH3T3 culture. T. cruzi beta-gal in NIH3T3, GalScreen luminescence, 90 h. inhibition, % at 8.34 µM. actives 5.9% (n = 77,000). AID 624255;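 active = mean inhibition above about 93%, with at least 55% of replicates each passing it, limit read from the data, passing the limit was not always enough; inconclusive = only one of those two conditions holds; inactive = neither condition holds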
# Pf Dd2 growth = blocks growth of Plasmodium falciparum Dd2 parasites | actives 2.3% (n = 94,000) | activity change, % at 10 µM | AID 1159554 | P. falciparum Dd2 growth, SYBR Green, 72 h; active compounds read low; in the data active = activity change below about -80%; inconclusive = no clear call, values can overlap the other calls
# T cruzi growth-2 = Trypanosoma cruzi proliferation inhibition. inhibition, % at 8.35 µM. actives 72% (n = 5,600). T. cruzi beta-gal in NIH3T3, GalScreen luminescence, 90 h. shares compounds with T cruzi growth-1. AID 651739;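 active = mean replicate inhibition above about 95% and at least 55% of replicates individually reaching it, limit read from the data; inconclusive = only one of the two criteria is met; inactive = neither criterion is met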
# T cruzi growth-3 = blocks T. cruzi growth in NIH3T3 host cells; shares compounds with T cruzi growth-1; T. cruzi beta-gal in NIH3T3, GalScreen luminescence, 90 h; inhibition, % at 2.09 µM; actives 21% (n = 5,600); AID 651740;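 active = mean inhibition above about 95%, with at least 55% of replicates also reaching it, limit read from the data; inconclusive = meets just one of the two conditions; inactive = meets neither condition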;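 also: plate controls were neutral control median for no effect and positive control median for full effect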
# NIH3T3 tox = kills mouse NIH/3T3 fibroblasts; shares compounds with T cruzi growth-1; NIH/3T3 viability, CellTiter-Glo ATP luminescence, 90 h; cytotoxicity (signal decrease), % at 8.35 µM; actives 14% (n = 5,600); AID 651742;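 active = mean signal decrease across replicates above about 35% based on untreated-well scatter, with enough replicates individually passing, limit read from the data; inconclusive = no rule stated though some were filed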;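 also: 0% = median of neutral control wells and 100% = median of positive control wells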
# 3T3 cytotox 2 = cytotoxicity in mouse NIH/3T3 fibroblasts. shares compounds with T cruzi growth-1. NIH/3T3 viability, CellTiter-Glo ATP luminescence, 90 h. inhibition, % at 24.9 µM. actives 56% (n = 5,600);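 active = mean loss of cell viability signal at or above a set limit, and enough replicates individually reaching it; inconclusive = meets only the mean limit or only the replicate share; inactive = meets neither condition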;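 also: 0% = median of neutral control wells and 100% = median of positive control wells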
# Numbers without * were called inactive; ? = inconclusive; . = not tested or not shown. An excerpt weighted towards active compounds, which were near 6.7% of everything screened.
SMILES,C diff HTS,T cruzi growth-1,Pf Dd2 growth,T cruzi growth-2,T cruzi growth-3,NIH3T3 tox,3T3 cytotox 2
COc1ccccc1-c1ccc([C@H]2[C@@H](C#N)N(C(=O)C3CC3)[C@H]2CO)cc1,13,99*,1,88,49,2,21
CC(C)NC(=O)Nc1ccc2c(c1)C(=O)N([C@H](C)CO)C[C@H](C)[C@@H](CN(C)Cc1ccc(-c3ccccc3)cc1)O2,-10,-62,-12,.,.,.,.
CC(C)CC#Cc1ccc2c(c1)O[C@H](CN(C)S(=O)(=O)c1cccc(F)c1)[C@@H](C)CN([C@H](C)CO)S2(=O)=O,7,119*,-63,101*,107*,32,61*
COc1ccc(S(=O)(=O)N2CCCCN3[C@H](CO)[C@H](c4ccc(C5=CCCC5)cc4)[C@H]3C2)cc1,30,94,-35,.,.,.,.
COc1ccc(S(=O)(=O)N2C[C@@H](O)COC[C@H]3O[C@@H](CC(=O)NCc4ccc(Cl)c(Cl)c4)CC[C@@H]32)cc1,-2,118*,-68,107*,25,8,26
CO[C@@H]1CN(C)C(=O)c2ccc(NS(=O)(=O)c3ccc(C)cc3)cc2OC[C@@H](C)N(C(=O)NC(C)C)C[C@@H]1C,.,-35,.,.,.,.,.
O=C(Nc1cc(F)ccc1F)N1CCCCN2[C@H](CO)[C@H](c3ccc(-c4cncnc4)cc3)[C@@H]2C1,-4,115*,21,54,31,23,19
CC(=O)Nc1ccc2c(c1)C(=O)N(C)[C@@H]1CC[C@H](CC(=O)NC3CCCCC3)O[C@@H]1CO2,-3,-20,-14,.,.,.,.
C[C@H](CO)N1C[C@H](C)[C@@H](CN(C)S(=O)(=O)c2cn(C)cn2)Oc2ccc(NC(=O)NC3CCCCC3)cc2CC1=O,6,12,17,.,.,.,.
CO[C@H]1CN(C)C(=O)c2ccc(NS(C)(=O)=O)cc2OC[C@H](C)N(Cc2cncnc2)C[C@H]1C,.,0,9,.,.,.,.
C[C@H](CO)N1C[C@H](C)[C@H](CN(C)C(=O)Nc2cccc3ccccc23)OCCCC[C@H](C)Oc2ccc(N(C)C)cc2C1=O,-12,59,-59,.,.,.,.
CNC[C@H]1OCCCC[C@@H](C)Oc2ccc(NS(=O)(=O)c3ccc(C)cc3)cc2C(=O)N([C@@H](C)CO)C[C@@H]1C,-4,48,.,.,.,.,.
C[C@@H]1CN([C@H](C)CO)C(=O)c2cc(C#Cc3ccccn3)cnc2O[C@@H]1CN(C)Cc1cncnc1,-1,78,17,.,.,.,.
CC(C)NC(=O)N1C[C@H]2[C@@H](c3ccccc31)[C@H](CO)N2C(=O)c1ccc(F)cc1,-1,44,-1,.,.,.,.
N#C[C@@H]1[C@H](c2ccc(C#Cc3ccc(F)cc3)cc2)[C@@H](CO)N1C(=O)C1CCC1,-21,93,-35,.,.,.,.
C[C@H]1CN([C@@H](C)CO)S(=O)(=O)c2ccc(/C=C/c3ccccc3)cc2O[C@H]1CN(C)Cc1cncnc1,-2,103*,-48,95*,78,57*,46*
O=C(C[C@@H]1C=C[C@H](NS(=O)(=O)c2ccccc2)[C@H](CO)O1)N1CCc2ccccc2C1,-3,15,-21,.,.,.,.
C[C@@H]1CN([C@@H](C)CO)S(=O)(=O)c2ccc(C#CCN(C)C)cc2O[C@@H]1CN(C)Cc1cccnc1,3,?,5,99*,62,28,48*
C[C@H](CO)N1C[C@H](C)[C@H](CN(C)Cc2ccccc2)OCCCC[C@H](C)Oc2ccc(NC(=O)Nc3cccc4ccccc34)cc2C1=O,47,117*,9,92,63,7,93*
